In PubChem BioAssay AID1159580 (chemical genetic matrix, 2015):
Values joined by “and” are separate entries in the source; they are usually repeats but may differ in a detail not shown here. Equal values may be shown once. Hit rate of the full screen: of about 5,500 compounds, about 2,000 (36%) were called active. About 18% were inconclusive and are not listed. No stated cut-off is given here; in the data, active means normalized growth mostly below about 0.91 (no sharp cut-off); inconclusive means no clear call, values can overlap the other calls; inactive means mostly above about 0.92. Some of the results follow.

Experiment: chemical genetic growth profiling, strain panel (AID 1159580);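 further: tested at 20 µM; growth read once vehicle control cultures reached saturation at 30 °C; 1 = growth at the plate median or of vehicle wells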
Conditions: S. cerevisiae deletion strains, growth OD

Measured: normalized growth

NCCCNCCSP(=O)(O)O
inactive: locus YAL013W, strain DEP1, stronger effect = lower value 0.988 and 1.01 | locus YAL021C, strain ccr4, stronger effect = lower value 0.985 | locus YAL026C, strain drs2, stronger effect = lower value 0.976 | locus YAL030W, strain snc1, stronger effect = lower value 0.968 | locus YAL040C, strain CLN3, stronger effect = lower value 1 | locus YBL061C, strain skt5, stronger effect = lower value 0.97 | locus YBR009C, strain hhf1, stronger effect = lower value 0.988 | locus YBR021W, strain FUR4, stronger effect = lower value 0.967 | locus YBR023C, strain chs3, stronger effect = lower value 0.976 | locus YBR171W, strain sec66, stronger effect = lower value 0.96 | locus YBR229C, strain ROT2, stronger effect = lower value 1 | locus YBR231C, strain swc5, stronger effect = lower value 0.975 | locus YBR279W, strain paf1, stronger effect = lower value 0.995 | locus YCL011C, strain gbp2, stronger effect = lower value 0.957 | locus YCL016C, strain dcc1, stronger effect = lower value 0.982 | locus YCL029C, strain bik1, stronger effect = lower value 0.988 | locus YCL061C, strain MRC1, stronger effect = lower value 0.983 | locus YCL069W, strain vba3, stronger effect = lower value 0.994 | locus YCR088W, strain abp1, stronger effect = lower value 0.982 | locus YDL005C, strain med2, stronger effect = lower value 0.969 | locus YDL035C, strain GPR1, stronger effect = lower value 0.994 | locus YDL040C, strain nat1, stronger effect = lower value 0.987 | locus YDL074C, strain BRE1, stronger effect = lower value 0.993 | locus YDL101C, strain DUN1, stronger effect = lower value 0.984 | locus YDL134C, strain PPH21, stronger effect = lower value 0.994 | locus YDL185W, strain tfp1, stronger effect = lower value 0.944 | locus YDL192W, strain arf1, stronger effect = lower value 0.986 | locus YDR001C, strain nth1, stronger effect = lower value 0.977 | locus YDR069C, strain doa4, stronger effect = lower value 0.968 | locus YDR101C, strain arx1, stronger effect = lower value 1 | locus YDR137W, strain rgp1, stronger effect = lower value 0.968 | locus YDR150W, strain NUM1, stronger effect = lower value 0.949 | locus YDR159W, strain sac3, stronger effect = lower value 0.98 | locus YDR162C, strain NBP2, stronger effect = lower value 0.992 | locus YDR195W, strain ref2 0.989 | locus YDR297W, strain sur2, stronger effect = lower value 0.983 | locus YDR318W, strain mcm21, stronger effect = lower value 0.986 | locus YDR334W, strain swr1, stronger effect = lower value 0.933 | locus YDR335W, strain msn5, stronger effect = lower value 0.981 | locus YDR388W, stronger effect = lower value 1 | locus YDR392W, strain spt3, stronger effect = lower value 0.927 | locus YDR502C, strain sam2, stronger effect = lower value 0.993 | locus YEL003W, strain gim4, stronger effect = lower value 0.988 | locus YEL037C, strain rad23, stronger effect = lower value 0.981 | locus YEL061C, strain CIN8 (second series), stronger effect = lower value 0.972 | locus YEL061C, strain CIN8, stronger effect = lower value 0.998 | locus YER002W, strain NOP16, stronger effect = lower value 0.997 | locus YER015W, strain faa2, stronger effect = lower value 0.973 | locus YER016W, strain bim1, stronger effect = lower value 0.991 | locus YER110C, stronger effect = lower value 0.989 | locus YER111C, strain swi4, stronger effect = lower value 0.988 | locus YER155C, strain BEM2 (second series), stronger effect = lower value 0.983 | locus YER155C, strain BEM2, stronger effect = lower value 0.942 | locus YER167W, strain BCK2, stronger effect = lower value 0.991 | locus YFR010W, strain ubp6, stronger effect = lower value 0.957 | locus YGL078C, strain dbp3, stronger effect = lower value 0.987 | locus YGL086W, strain mad1, stronger effect = lower value 0.978 | locus YGL167C, strain pmr1, stronger effect = lower value 0.976 | locus YGL173C, strain kem1, stronger effect = lower value 0.944 | locus YGL227W, strain vid30, stronger effect = lower value 0.974 | locus YGL240W, strain doc1, stronger effect = lower value 0.984 | locus YGL248W, strain PDE1, stronger effect = lower value 1 | locus YGL253W, strain hxk2, stronger effect = lower value 0.989 | locus YGR078C, strain PAC10, stronger effect = lower value 0.984 | locus YGR135W, strain pre9, stronger effect = lower value 0.984 | locus YGR229C, strain SMI1, stronger effect = lower value 0.964 | locus YGR252W, strain gcn5, stronger effect = lower value 0.978 | locus YHR013C, strain ard1, stronger effect = lower value 0.981 | locus YHR027C, strain rpn1, stronger effect = lower value 0.959 | locus YHR030C, strain SLT2, stronger effect = lower value 0.993 | locus YHR079C, strain IRE1 (second series), stronger effect = lower value 0.991 | locus YHR094C, strain hxt1, stronger effect = lower value 0.979 | locus YHR129C, strain ARP1, stronger effect = lower value 0.999 | locus YHR142W, strain chs7, stronger effect = lower value 0.936 | locus YHR200W, strain rpn10, stronger effect = lower value 0.983 | locus YIL066C, strain RNR3, stronger effect = lower value 0.995 | locus YIL073C, strain SPO22, stronger effect = lower value 0.941 | locus YIL125W, strain kgd1, stronger effect = lower value 1 | locus YIR030C, strain dcg1, stronger effect = lower value 0.998 | locus YJL092W, strain hpr5, stronger effect = lower value 0.979 | locus YJL095W, strain BCK1 (second series), stronger effect = lower value 0.983 | locus YJL095W, strain BCK1, stronger effect = lower value 1.02 | locus YJL115W, strain asf1, stronger effect = lower value 0.955 | locus YJL129C, strain trk1, stronger effect = lower value 1 | locus YJL134W, strain LCB3, stronger effect = lower value 0.989 | locus YJL154C, strain vps35, stronger effect = lower value 0.972 | locus YJL164C, strain tpk1, stronger effect = lower value 0.992 | locus YJL166W, strain qcr8, stronger effect = lower value 0.956 | locus YJL168C, strain set2, stronger effect = lower value 1 | locus YJL187C, strain SWE1 (second series), stronger effect = lower value 0.99 | locus YJL187C, strain SWE1, stronger effect = lower value 0.982 | locus YJR043C, strain POL32, stronger effect = lower value 0.994
